Data: PubChem BioAssay AID485344 (National Center for Advancing Translational Sciences (NCATS), 2010)
About 6,900 (2%) of roughly 340,000 compounds were called active. Cut-off read from the data, not from the text of the source: active = inhibition above about 30%; inactive = below that, where a call was filed. Shown is part of a subset that was picked to be rich in actives.
Note: 0% is about no effect.

These molecules were tested against D(2) dopamine receptor (Homo sapiens) (UniProt P14416) (assay: HTS Assay for Allosteric Antagonists of the Human D2 Dopamine Receptor: Primary Screen for Antagonists). Conditions: HEK293 TREx D2 cells, calcium flux, dopamine EC80; at 10 µM; active compounds read high.
Chain of D(2) dopamine receptor (Homo sapiens) (P14416 whole entry, looked up): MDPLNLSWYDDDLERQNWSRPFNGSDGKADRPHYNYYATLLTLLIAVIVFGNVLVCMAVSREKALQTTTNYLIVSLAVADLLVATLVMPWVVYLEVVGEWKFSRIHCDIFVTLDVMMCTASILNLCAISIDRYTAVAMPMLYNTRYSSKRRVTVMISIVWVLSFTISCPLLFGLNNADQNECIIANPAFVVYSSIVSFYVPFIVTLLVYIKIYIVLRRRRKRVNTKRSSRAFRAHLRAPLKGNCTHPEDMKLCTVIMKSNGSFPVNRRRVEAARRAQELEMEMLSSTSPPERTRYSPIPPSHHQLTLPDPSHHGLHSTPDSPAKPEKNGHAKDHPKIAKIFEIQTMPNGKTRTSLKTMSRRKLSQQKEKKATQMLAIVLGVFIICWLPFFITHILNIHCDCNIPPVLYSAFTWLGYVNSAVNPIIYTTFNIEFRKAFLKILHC
Summary of the method: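 HEK293 T-REx D2 cells, tet-induced, calcium dye no-wash. Cpd pintool add, 180 s kinetic, then EC80 DA, 180 s kinetic. Ca flux read.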
For CCN1CCN(C(=O)N[C@@H](C(=O)N[C@@H]2C(=O)N3C(C(=O)O)=C(CSc4nnnn4C)CS[C@H]23)c2ccc(O)cc2)C(=O)C1=O, the inhibition was -6.07% (inactive). In the case of CC(C(=O)N1CCc2ccccc21)N(C)CC(=O)Nc1ccc(F)cc1 (configuration not stated), the inhibition is reported as 17.3% (inactive). In the case of CCCCN(C(=O)C1CCC1)c1c(N)n(Cc2ccccc2)c(=O)[nH]c1=O, the inhibition is reported as -6.33% (inactive). With CCCC(=O)OCC(=O)Nc1cc(Cl)ccc1[N+](=O)[O-] the inhibition was -3.56% (inactive). For CN(C)C(=O)N=NC(=O)N(C)C, the inhibition was 6.75% (inactive). In the case of CC(=O)N1C(=O)C2(Nc3ccccc3N2)c2ccccc21, the inhibition is reported as 34.2% (active). With CCOC(=O)c1sc(NC(=O)C2CSC3(C)CCC(=O)N23)nc1C (configuration not stated) the inhibition was -25.8% (inactive). In the case of CCNC(=O)c1cccc(NC(=O)C2CC(=O)N(CCc3ccccc3)C2)c1 (configuration not stated), the inhibition is reported as -18% (inactive). COc1ccc(Nc2cc(Cl)ccc2C(=O)O)cn1 was tested, and the inhibition was 9.54% (inactive). For CCOc1ccc(NC(=O)CN(C)C(=O)CSc2ccccc2)cc1OCC, the inhibition was 13.7% (inactive). For O=C(NCCCn1ccnc1)c1cc(-c2ccccc2)on1, the inhibition was 7.61% (inactive). With COc1ccccc1C(=O)NC(CCSC)C(=O)N1CCN(C(C)=O)CC1 (configuration not stated) the inhibition was 17.9% (inactive). In the case of Cc1ccc(S(=O)(=O)NCCC(=O)NC2CCN(Cc3ccccc3)CC2)cc1, the inhibition is reported as 27.4% (inactive). In the case of Cc1nnsc1C(=O)N/N=C/c1ccccc1Cl, the inhibition is reported as -8.27% (inactive). With CCC(C(=O)OCC(=O)Nc1c(Cl)cc(Cl)cc1Cl)c1ccccc1 (configuration not stated) the inhibition was -3.7% (inactive). For CC1CCN(c2ccc([N+](=O)[O-])c(SCCO)c2)CC1, the inhibition was -11.8% (inactive). Cc1c(C(=O)NNC(=O)c2ccncc2)oc2ccccc12 was tested, and the inhibition was 13.9% (inactive). In the case of Cc1ccc(S(=O)(=O)N(C)C)cc1NC(=O)C(C)OC(=O)c1ccc2ccccc2n1 (configuration not stated), the inhibition is reported as 5.2% (inactive). In the case of CC(C)n1ncc2c(C(=O)Nc3ccc(CC#N)cc3)cc(C3CC3)nc21, the inhibition is reported as -20.3% (inactive). For CCOC(=O)C(=O)Nc1nc(-c2ccccc2)c(CC)s1, the inhibition was 8.31% (inactive). For CC1CCCN(CC(O)COCc2ccccc2)C1 (configuration not stated), the inhibition was 10.7% (inactive). In the case of Clc1ccccc1CSc1nnc(-c2ccco2)c(-c2ccco2)n1, the inhibition is reported as 34.6% (active). Cc1nnc(NC(=O)CSc2nc(C3CCCCC3)nc3ccccc23)s1 was tested, and the inhibition was 35.4% (active). With O=C(Nc1nnc(CCc2ccccc2)s1)C1CCCO1 (configuration not stated) the inhibition was -19.8% (inactive). In the case of CCn1c(SCC(=O)Nc2nccs2)nnc1-c1ccco1, the inhibition is reported as 83% (active). OC(COc1ccc(F)cc1Cl)CN1CCc2ccccc2C1 (configuration not stated) was tested, and the inhibition was 68.3% (active). With O=C(CCCN1CCc2[nH]c3ccc(F)cc3c2C1)c1ccc(F)cc1 the inhibition was 92.7% (active). For Cc1ccccc1C(=O)NC(=S)NC1CC1, the inhibition was 31.1% (active). With Cc1ccc(S(=O)(=O)N2CCCCC2)cc1NC(=O)[C@@H]1CCCN1C(=O)c1cccs1 the inhibition was -14.3% (inactive). Nc1nnc(SCn2nnc3ccccc3c2=O)s1 was tested, and the inhibition was -2.28% (inactive). In the case of COc1cc(OC)c(C(=O)OCC(=O)N2CC(=O)Nc3ccccc32)cc1OC, the inhibition is reported as -2.09% (inactive). In the case of COc1ccc2cc1Oc1ccc(cc1)C[C@H]1c3cc(c(OC)cc3CCN1C)Oc1c(O)c(OC)cc3c1[C@H](C2)N(C)CC3, the inhibition is reported as -8.18% (inactive). CC(CCN1CCN=C1N(C)C)c1ccccc1 (configuration not stated) was tested, and the inhibition was 8.97% (inactive). In the case of CN(C(=O)Cn1nnc(-c2ccc(F)cc2)n1)C1CCS(=O)(=O)C1 (configuration not stated), the inhibition is reported as 9.49% (inactive). With O=C(CCCn1c(=O)[nH]c2cc(Cl)ccc2c1=O)NCCN1CCN(c2ccccc2)CC1 the inhibition was 81.3% (active). For CCOC(=O)C1CCN(C(=O)c2ccccc2N(C)S(=O)(=O)c2ccccc2)CC1, the inhibition was -8.5% (inactive). For COc1ccccc1OCC(O)CN1CCOCC1 (configuration not stated), the inhibition was 3.41% (inactive). In the case of CCOc1ccc(S(=O)(=O)Nc2cccc(C(=O)NCC3(N4CCCCC4)CCCCC3)c2)cc1, the inhibition is reported as -9.84% (inactive). With CCc1nnc(NC(=O)CSc2nnc(-c3ccncc3)n2Cc2ccccc2)s1 the inhibition was 30.7% (active). With Cc1ccc2c(CN3CCN(S(=O)(=O)c4ccccc4C(F)(F)F)CC3)cc(=O)oc2c1 the inhibition was -23.9% (inactive). In the case of O=C(CN1CCc2ccccc2C1)Nc1cccc(S(=O)(=O)N2CCOCC2)c1, the inhibition is reported as -6.15% (inactive). In the case of CN(CC(=O)Nc1cccc(F)c1)C(=O)C1CC(=O)N(CCc2ccccc2)C1 (configuration not stated), the inhibition is reported as 33.5% (active). COc1ccc(C)cc1NC(=O)CCCN1C(=O)NC(C)(C)C1=O was tested, and the inhibition was -9.24% (inactive). COc1ccc(CNC(=O)COc2ccccc2C(=O)c2cnn(-c3ccccc3)c2)cc1OC was tested, and the inhibition was 7.52% (inactive). In the case of COc1cc(OC)cc(-c2c(-c3cccs3)c3cc(-c4ccc(OC)cc4F)ccc3n2C)c1, the inhibition is reported as -3.09% (inactive). For O=C(N[C@@H](Cc1ccccc1)C(=O)OCc1ccccc1)c1nc[nH]c1C(=O)N[C@@H](Cc1ccccc1)C(=O)OCc1ccccc1, the inhibition was 13.9% (inactive). In the case of OC(COc1cccc2ccccc12)CN1CCN(c2ccccn2)CC1 (configuration not stated), the inhibition is reported as 75.1% (active). COCCn1c(C)cc(C(=O)COC(=O)CNC(=O)c2ccco2)c1C was tested, and the inhibition was -8.05% (inactive). NS(=O)(=O)c1cc(C(=O)OCC(=O)NNC(=O)c2ccccc2)ccc1Cl was tested, and the inhibition was 2.99% (inactive). For CN(CC(=O)Nc1ccc(Cl)cc1)CC(=O)Nc1cccc2ccccc12, the inhibition was -6.32% (inactive). With O=C(CN1CCCCC1)NC(=O)Nc1ccccc1F the inhibition was -3.1% (inactive). With CN1CCN(c2ccc(NC(=O)c3ccc4c(c3)OCCO4)cc2Cl)CC1 the inhibition was -3.57% (inactive). O=C(Nc1ncccc1O)c1ccc(S(=O)(=O)N2CCCC2)cc1 was tested, and the inhibition was -6.12% (inactive). In the case of CC(C(=O)N(C)CC(=O)Nc1ccccc1C(F)(F)F)N1C(=O)c2ccccc2C1=O (configuration not stated), the inhibition is reported as 12.3% (inactive). In the case of CN1CCN(Cc2nc3cc(NC(=O)COc4ccc([N+](=O)[O-])cc4)ccc3n2C)CC1, the inhibition is reported as -8.44% (inactive). With O=C(Nc1ccc(S(=O)(=O)N2CCOCC2)cc1)c1ccc2ncsc2c1 the inhibition was 16.7% (inactive). With CCOC(=O)N1CCN(Cc2nc3cc(NC(C)=O)ccc3n2C)CC1 the inhibition was 31.3% (active). With COc1ccc(C(C)(C)C)cc1NC(=O)CCN1C(=O)C2CCCCC2C1=O (configuration not stated) the inhibition was 11.5% (inactive). For CN(CC(=O)Nc1ccc(F)cc1)CC(=O)N1CCCCC1, the inhibition was -7.3% (inactive). With c1ccc(-c2cc3c(NCC4COc5ccccc5O4)ncnc3s2)cc1 (configuration not stated) the inhibition was 31.8% (active). For Cc1ccc(NC(=O)CCCNC(=O)c2ccc(Cl)cc2)cc1S(=O)(=O)N1CCCCC1, the inhibition was 2.49% (inactive). For CC(C)(C)OC(=O)Nc1ccc([C@@H](NC(=O)OC(C)(C)C)C(=O)OC(C)(C)C)cc1, the inhibition was 5.44% (inactive). In the case of CCCn1c(N)c(C(=O)CSc2nc3ccccc3c(=O)n2-c2ccc(OC)cc2)c(=O)[nH]c1=O, the inhibition is reported as 33.2% (active). COc1cccc(C(=O)OCC(=O)c2[nH]c(C)c(C(C)=O)c2C)c1 was tested, and the inhibition was 8.22% (inactive). With O=C(OCC(=O)N1CCOCC1)c1ccc2ccccc2c1 the inhibition was -1.03% (inactive). With CN(CC(=O)Nc1ccc(S(=O)(=O)N2CCCC2)cc1)Cc1ccc(Cl)c(Cl)c1 the inhibition was -19.3% (inactive). With CC1CC(C)CN(C(=O)COC(=O)c2ccc3ncsc3c2)C1 (configuration not stated) the inhibition was -13.9% (inactive). For Cc1cc(OCCCN2CCN(Cc3ccccc3)CC2)ccc1[N+](=O)[O-], the inhibition was -14.3% (inactive). With CC1CCC(NC(=O)CNC(=O)c2ccc3ccccc3c2)CC1 (configuration not stated) the inhibition was -11% (inactive). With Cc1cc(C)c(C#N)c(SCC(=O)N(CC(C)C)C2CCS(=O)(=O)C2)n1 (configuration not stated) the inhibition was 6.67% (inactive). For CC1CN(C2CCCCC2)c2nc3c(c(=O)n(C)c(=O)n3C)n2C1 (configuration not stated), the inhibition was 38.7% (active). O=S(=O)(c1ccccc1)N(CC(O)CN1CCCCC1)c1ccccc1 (configuration not stated) was tested, and the inhibition was -13.9% (inactive). In the case of Cc1ccc(S(=O)(=O)NCCN2CCOCC2)cc1C, the inhibition is reported as -3.48% (inactive). In the case of CC(=O)NC12CC3CC(C1)CC(C(=O)N1CCN(C(=O)c4ccco4)CC1)(C3)C2, the inhibition is reported as -36.2% (inactive). With COC(=O)C1=C(C)NC2=C(C(=O)c3ccccc32)C1c1ccc(-c2ccc(C(=O)O)cc2)o1 (configuration not stated) the inhibition was 54.8% (active). O=C(NC1CCN(Cc2ccccc2)CC1)c1ccc(Oc2cc(Cl)cc(Cl)c2)o1 was tested, and the inhibition was 26.7% (inactive). With OCCC1CN(Cc2ccccc2-c2ccco2)CCN1Cc1ccsc1 (configuration not stated) the inhibition was -17.4% (inactive). With CCCCCCOc1ccc(OC(=O)c2cccnc2)cc1 the inhibition was 3.26% (inactive). With Cc1ccc(NC(=O)c2cccc(S(=O)(=O)N3CCCc4ccccc43)c2)nc1 the inhibition was 7.09% (inactive). With CC(C)(C)OC(=O)N/N=C/c1cn(-c2ccccc2)nc1-c1cccnc1 the inhibition was -2.64% (inactive). COc1ccc(S(=O)(=O)N(CC(=O)N/N=C/c2ccccc2C(=O)O)c2ccccc2OC)cc1 was tested, and the inhibition was 1.95% (inactive). With O=C(COC(=O)c1cccc(Cl)c1)NC1CCCCCCC1 the inhibition was 4.87% (inactive). For COc1cccc2[nH]c(C(=O)NCCc3ccccc3)cc12, the inhibition was -14.1% (inactive). Cc1cc(S(=O)(=O)NC2CCCCC2)ccc1OCC(=O)NCc1cccnc1 was tested, and the inhibition was -3.46% (inactive). For Cc1nc(N2CCN(c3ccccn3)CC2)c2c(C)c(C(=O)Nc3ccc(F)cc3)sc2n1, the inhibition was 8.07% (inactive). For CC(=O)c1cccc(CN2CCC(CO)(Cc3ccccc3)CC2)c1, the inhibition was 3.1% (inactive). With COc1ccccc1/C=C/C(=O)OCC(=O)NC1CCCCCC1 the inhibition was -12.9% (inactive). With CCN(CC)S(=O)(=O)c1ccc(OC)c(NC(=O)CCc2c(C)noc2C)c1 the inhibition was 5.64% (inactive). CCCS(=O)(=O)N1CCCC(C(=O)N2CCN(c3ccccc3)CC2)C1 (configuration not stated) was tested, and the inhibition was 6.48% (inactive). Cc1nc(N)nc(SCc2ccc([N+](=O)[O-])cc2)c1N was tested, and the inhibition was 12.4% (inactive). In the case of CCc1nnc(NC(=O)CCCSc2nc3ccccc3[nH]2)s1, the inhibition is reported as -10.6% (inactive). For Cc1oc(-c2ccccc2F)nc1CS(=O)(=O)CC(=O)NCCCN(C)C1CCCCC1, the inhibition was 45.2% (active).
